The values that follow come from PubChem BioAssay (EPA / NIEHS).

“And” between values parts separate entries of the source, which are not always exact repeats. Equal values may be shown once. Results filed as inconclusive are left out. Some structures have more than one record in an assay (separate samples or runs), and their calls can disagree. The source made the active and inactive calls. The calls were made as follows: active = hit-call score of the fitted dose curve at least 0.9, where 1 is the maximum; inconclusive = response in the unintended direction; inactive = score below 0.9.

One experiment deals with Cellular tumor antigen p53 (Homo sapiens) (UniProt P04637). Description: TOX21_p53_BLA_p3_ratio: Tox21 HCT-116 p53 Agonism Beta-lactamase Assay, Ratio, Phase 3 (AID 2283596). The essentials: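 HCT116 p53-bla cells (4000/well) given compound in DMSO (217-fold dilution) after 5 h, incubated 16 h at 37C. CCF4-AM substrate 2 h at room temperature; 460/530 nm emission ratio, gain fitted against DMSO.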
Chain of Cellular tumor antigen p53 (Homo sapiens) (P04637 whole entry, looked up): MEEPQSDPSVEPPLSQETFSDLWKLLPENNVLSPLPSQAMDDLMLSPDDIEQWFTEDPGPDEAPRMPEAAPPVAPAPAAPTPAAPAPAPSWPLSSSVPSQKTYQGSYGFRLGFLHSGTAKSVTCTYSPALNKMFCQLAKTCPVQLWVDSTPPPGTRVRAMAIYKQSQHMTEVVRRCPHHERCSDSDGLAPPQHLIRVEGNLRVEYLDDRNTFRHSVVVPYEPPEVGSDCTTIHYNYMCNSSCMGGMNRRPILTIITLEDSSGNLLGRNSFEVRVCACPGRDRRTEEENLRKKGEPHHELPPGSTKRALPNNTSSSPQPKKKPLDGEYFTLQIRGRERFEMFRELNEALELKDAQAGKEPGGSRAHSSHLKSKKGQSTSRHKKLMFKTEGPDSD
For `ClCCOCCCl`, the outcome was inactive. Consider `c1ccc(N=Nc2ccccc2)cc1`, for which the result was inactive.

`Clc1ccc(C(c2ccc(Cl)cc2)C(Cl)(Cl)Cl)cc1`: the result was inactive. Turning to `[As]#[In]`, the result was inactive. For `O=Cc1ccco1`, the result was inactive. On to `Nc1cc(Cl)cc(C(=O)O)c1Cl`, for which the outcome was inactive. As for `Nc1ccc(Oc2ccc(N)cc2)cc1`, the outcome was inactive. Turning to `O=C1CCCO1`, the outcome was inactive.

As for `CC(C)N(Cc1ccccc1)C(=O)C(C)(C)C`, the result was inactive. `COC(=O)c1ccccc1N`: the outcome was inactive.

For `Clc1ccc(C(c2ccc(Cl)cc2)C(Cl)Cl)cc1`, the half-maximal activity concentration (AC50) was 48.4 µM (active) and the result was inactive. Turning to `c1ccc2c(c1)-c1cccc3cccc-2c13`, the outcome was inactive. Turning to `C1=Cc2cccc3cccc1c23`, the outcome was inactive.

For the compound `c1ccc2c(c1)oc1ccccc12`, the result was inactive. Regarding `CCC[CH2][Sn]([Cl])([CH2]CCC)[CH2]CCC`, the AC50 was 25.6 µM (active) and 28.6 µM (active).

Turning to `c1ccc(NNc2ccccc2)cc1`, the outcome was inactive. `CN(C)c1ccc(C(=O)c2ccc(N(C)C)cc2)cc1`: the AC50 is 826 nM (active) and 1.65 µM (active). On to `CCCCC(CC)COC(=O)c1ccc(C(=O)OCC(CC)CCCC)c(C(=O)OCC(CC)CCCC)c1` (configuration not stated), for which the result was inactive. For the compound `CN(C)C(=O)Nc1ccc(Cl)cc1`, the outcome was inactive.

As to `Cc1ccc(N)cc1`, the result was inactive. Consider `Nc1ccc([N+](=O)[O-])cc1`, for which the result was inactive. The same measure, in the same setting: the result for `CC(O)CCO` (configuration not stated) reads “inactive”. Still for that read-out and setting: the result for `Oc1ccc2ccc3cccc4ccc1c2c34` reads “inactive”. As to `CCCCCCCCCCCCCN1CC(C)OC(C)C1` (configuration not stated), the result was inactive. `C[N+](C)(C)CC1CO1` (configuration not stated): the result was inactive. Regarding `Cc1ccc([N+](=O)[O-])cc1`, the result was inactive.

Tested on in the next experiment: not listed separately
Description: TOX21_p53_BLA_p4_viability: Viability Assessment in the Tox21 HCT-116 p53 Agonism Beta-lactamase Assay, Phase 4 (AID 2283597).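 Also: hits lower the luminescence signal meaning cytotoxicity.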 The essentials:
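Luminescent ATP readout (CellTiter-Glo, 30 min, room temperature) in the same wells as the p53 bla ratio. HCT116 cells were treated for 16 h at 37C with DMSO-dissolved compounds.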
For `ClCCOCCCl`, the result was inactive.

Regarding `Clc1ccc(C(c2ccc(Cl)cc2)C(Cl)(Cl)Cl)cc1`, the AC50 was 30.7 µM (active) and the compound was called inactive. Consider `O=Cc1ccco1`, for which the result was inactive. In the case of `Nc1cc(Cl)cc(C(=O)O)c1Cl`, the compound was called inactive. `O=C1CCCO1`: the compound was classed as inactive. As to `Clc1ccc(C(c2ccc(Cl)cc2)C(Cl)Cl)cc1`, the AC50 is 63.4 µM (active) and 46.7 µM (active).

Regarding `c1ccc2c(c1)-c1cccc3cccc-2c13`, the call was inactive. Still for that read-out and setting: the result for `C1=Cc2cccc3cccc1c23` reads “inactive”. In the case of `c1ccc2c(c1)oc1ccccc12`, the call was inactive. With `CCC[CH2][Sn]([Cl])([CH2]CCC)[CH2]CCC`, the AC50 was 917 nM (active) and 983 nM (active). `CC(C)(O)c1cnn2c(-c3ccc(F)c(-c4c(F)cccc4C#N)c3)cnc2n1`: the outcome was inactive.

Turning to `CN(C)c1ccc(C(=O)c2ccc(N(C)C)cc2)cc1`, the call was inactive. As for `CCCCC(CC)COC(=O)c1ccc(C(=O)OCC(CC)CCCC)c(C(=O)OCC(CC)CCCC)c1` (configuration not stated), the outcome was inactive. For the compound `CN(C)C(=O)Nc1ccc(Cl)cc1`, the compound was called inactive. As to `Cc1ccc(N)cc1`, the outcome was inactive. `Nc1ccc([N+](=O)[O-])cc1`: the outcome was inactive. Same read-out and setting: the result for `CC(O)CCO` (configuration not stated) reads “inactive”; that for `Oc1ccc2ccc3cccc4ccc1c2c34`, “inactive”; that for `Cc1ccc([N+](=O)[O-])cc1`, “inactive”.

What is called AC50 is the concentration giving half of the maximal activity seen.
